Reference: article PMC4336329 (PLoS ONE, 2015)
The campaign covered roughly 310,000 compounds. About 14,000 (4.5%) showed an effect of 50% or more. Effects have a minus sign here. For the sample, strong results were picked, then their nearest neighbours and some compounds at random.

Each molecule was assayed against human ether-à-go-go-related gene (hERG) potassium channel (human, UniProt Q12809) (assay: primary screen, population patch clamp on CHO cells stably expressing hERG; higher = less effect of the substance).
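Further: peak tail current of the secondary pulse compared with the same well before compound.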

Chain of human ether-à-go-go-related gene (hERG) potassium channel (Q12809 whole entry, looked up): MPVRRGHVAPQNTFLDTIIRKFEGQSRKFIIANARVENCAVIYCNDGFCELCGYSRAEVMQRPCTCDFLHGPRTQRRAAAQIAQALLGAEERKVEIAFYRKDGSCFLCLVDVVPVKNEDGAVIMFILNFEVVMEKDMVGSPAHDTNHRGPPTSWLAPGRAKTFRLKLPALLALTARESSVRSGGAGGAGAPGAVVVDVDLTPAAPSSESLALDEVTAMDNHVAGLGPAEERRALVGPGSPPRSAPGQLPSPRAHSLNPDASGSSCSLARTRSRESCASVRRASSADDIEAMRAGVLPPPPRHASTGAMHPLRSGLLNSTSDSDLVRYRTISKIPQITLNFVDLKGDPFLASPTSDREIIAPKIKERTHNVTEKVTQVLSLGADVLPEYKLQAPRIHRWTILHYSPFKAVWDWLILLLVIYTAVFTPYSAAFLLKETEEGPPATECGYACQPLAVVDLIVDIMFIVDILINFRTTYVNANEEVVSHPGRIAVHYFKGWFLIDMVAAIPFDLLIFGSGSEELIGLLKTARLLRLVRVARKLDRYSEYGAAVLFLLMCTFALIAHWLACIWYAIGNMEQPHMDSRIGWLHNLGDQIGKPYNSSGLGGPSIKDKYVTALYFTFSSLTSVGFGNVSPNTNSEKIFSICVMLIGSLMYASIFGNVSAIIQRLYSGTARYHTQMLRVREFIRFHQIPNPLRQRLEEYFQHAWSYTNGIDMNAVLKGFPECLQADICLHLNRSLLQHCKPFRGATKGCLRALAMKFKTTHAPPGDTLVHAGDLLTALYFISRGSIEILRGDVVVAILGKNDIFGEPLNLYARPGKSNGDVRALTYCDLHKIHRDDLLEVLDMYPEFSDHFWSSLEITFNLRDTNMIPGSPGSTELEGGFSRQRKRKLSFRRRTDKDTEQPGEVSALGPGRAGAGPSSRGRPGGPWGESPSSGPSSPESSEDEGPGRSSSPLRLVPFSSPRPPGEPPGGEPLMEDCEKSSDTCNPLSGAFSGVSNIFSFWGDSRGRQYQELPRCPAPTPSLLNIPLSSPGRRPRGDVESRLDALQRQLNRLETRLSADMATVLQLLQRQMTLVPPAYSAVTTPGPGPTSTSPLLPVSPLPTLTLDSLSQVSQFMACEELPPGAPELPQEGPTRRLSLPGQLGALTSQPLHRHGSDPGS

In order of rising “hERG current change (%, negative = inhibition) at 10uM” value:
1. COc1ccc(-n2c(SCC(=O)NCc3cccs3)nnc2-c2ccoc2C)cc1  -78%
2. Cc1ccc(OCC(O)CN2CCC(Cc3ccccc3)CC2)c(C)c1.Cl (stereo not shown)  -75.2%
3. Cc1ccc(-n2c(SCC(=O)NCc3cccs3)nnc2-c2ccoc2C)cc1  -74.8%
4. Nn1c(SCC(=O)NCC2CCCO2)nnc1-c1ccc(OC(F)F)cc1 (stereo not shown)  -68.5%
5. CCCn1c(SCC(=O)Nc2ccccc2OC)nnc1-c1ccco1  -68.5%
6. COc1ccccc1CNCC(O)(c1ccc(F)cc1)c1ccc(F)cc1  -68%
7. Cc1ccc(C)c(OCC(O)CN2CCC(Cc3ccccc3)CC2)c1.Cl (stereo not shown)  -67.6%
8. CCOc1ccccc1NC(=O)CSc1nnc(-c2ccccn2)n1Cc1ccco1  -67.3%
9. COc1ccccc1NC(=O)CSc1nnc(-c2ccco2)n1Cc1ccco1  -65.4%
10. Cc1occc1-c1nnc(SCC(=O)c2ccc(Cl)cc2)n1CC1CCCO1 (stereo not shown)  -65.1%
11. CCOc1ccccc1NC(=O)CSc1nnc(-c2ccco2)n1Cc1ccco1  -63.4%
12. COc1ccc(CNCC(O)(c2ccc(F)cc2)c2ccc(F)cc2)cc1OC  -62.1%
13. CCOc1ccccc1NC(=O)CSc1nnc(Cn2c(=O)sc3ccccc32)n1C  -61.9%
14. COc1ccc(CNCC(O)(c2ccccc2)c2ccc(F)cc2)cc1OC (stereo not shown)  -61.2%
15. Cc1occc1-c1nnc(SCC(=O)NCc2cccs2)n1-c1ccc(F)cc1  -60.2%
16. COc1ccc(CNCC(O)(c2ccccc2)c2ccccc2)cc1OC  -60%
17. Cc1ccc(-n2c(SCC(=O)NCC3CCCO3)nnc2-c2ccoc2C)cc1 (stereo not shown)  -55.6%
18. COc1cccc(OC)c1OCCNCC1CSc2ccccc2O1.Cl (stereo not shown)  -53.6%
19. COc1ccccc1NC(=O)CSc1nnc(Cn2c(=O)sc3ccccc32)n1C  -44%
20. COC(=O)CSc1nnc(-c2ccoc2C)n1-c1ccc(C)cc1  -37%
21. COc1ccc(-c2nnc(SCC(=O)NCc3cccs3)n2C(C)C)cc1  -35.8%
22. Cc1ccc(CNCC(O)(c2ccccc2)c2ccccc2)cc1  -33%
23. Cc1ccc(CN2CC(C(=O)N3CCN(S(=O)(=O)c4cccc(F)c4)CC3)CC2=O)cc1 (stereo not shown)  -32.6%
24. CCOc1ccccc1NC(=O)CSc1nnc(-c2ccccc2Cl)n1Cc1ccco1  -32%
25. COc1ccc(CNCC(O)(c2ccc(Cl)cc2)c2ccc(Cl)cc2)cc1OC  -30.9%
26. Cc1ccc(SC(C)c2nc(-c3cccnc3)no2)cc1 (stereo not shown)  -30.5%
27. COC(=O)CSc1nnc(-c2ccco2)n1Cc1ccco1  -26.8%
28. OC(CNCc1ccccc1F)(c1ccc(F)cc1)c1ccc(F)cc1  -26.7%
29. CC(Sc1nnc(-c2ccc(OC(F)F)cc2)n1N)C(=O)NCC1CCCO1 (stereo not shown)  -24.2%
30. COc1cccc(OC)c1OCCNCC1COc2ccccc2O1.Cl (stereo not shown)  -22.5%
31. CC(C)CSc1oc(-c2ccco2)nc1S(=O)(=O)c1ccccc1  -19.7%
32. N#CCCN(Cc1ccccc1)S(=O)(=O)c1cccs1  -16.5%
33. COc1ccc(C)cc1NC(=O)CSc1nnc(-c2ccccn2)n1Cc1ccco1  -15.8%
34. O=C(CSc1nnc(-c2ccncc2)n1-c1ccc(Cl)cc1)NCc1cccs1  -15.3%
35. O=C(Nc1ccc(C(F)(F)F)cc1)C1(c2ccccc2)CC1  -15.2%
36. COc1ccc(CN2C(=O)CCC2(C)C(=O)NC2CCCCCC2)cc1 (stereo not shown)  -13.8%
37. COc1ccccc1CNCC(O)(c1ccc(Cl)cc1)c1ccc(Cl)cc1  -13.7%
38. COCCn1c(SCC(=O)Nc2ccccc2OC)nnc1-c1ccco1  -13.6%
39. COc1ccc(C)cc1NC(=O)CSc1nnc(-c2ccco2)n1Cc1ccco1  -12.8%
40. COc1ccc(C(=O)CSc2nnc(-c3ccoc3C)n2CC2CCCO2)cc1 (stereo not shown)  -11.7%
41. Cc1ccc(-n2nnnc2SCC(=O)c2c(N)n(C3CC3)c(=O)[nH]c2=O)cc1C  -10.6%
42. Cc1ccc(NC(=S)N/N=C2\CCCCC2C)cc1 (stereo not shown)  -10.4%
43. Cc1ccnc(NC(=S)NC(=O)c2ccco2)c1  -10.3%
44. COc1ccccc1NC(=O)CSc1nnc(-c2ccccn2)n1Cc1ccco1  -9.97%
45. COc1ccc(S(=O)(=O)Nc2ccccc2-c2nc3ccccc3[nH]c2=O)cc1  -9.79%
46. O=C(CCC(=O)N1CCCC(Nc2ccccc2)C1)c1ccc(F)cc1 (stereo not shown)  -8.8%
47. O=C(NCc1ccncc1)Nc1cc(Cl)ccc1Cl  -8.6%
48. Cc1occc1-c1nnc(SCC(=O)c2ccccc2)n1CC1CCCO1 (stereo not shown)  -8.58%
49. COc1ccc(OC)c(NC(=O)Cn2c(CCC(=O)O)ccc2-c2ccc(C)cc2)c1  -7.22%
50. CCCC(=O)C1C(=O)CC(C)(C)C(c2cc(C)no2)C1=O (stereo not shown)  -6.76%
51. O=C(ONC1=NCCCCC1)c1ccc([N+](=O)[O-])cc1  -5.87%
52. COc1cccc(/C=N/NC(=O)CNC(=O)c2ccc(S(=O)(=O)N3CCOCC3)cc2)c1OC  -4.96%
53. CCCCn1c(SCC(=O)NC2CCS(=O)(=O)C2)nnc1-c1ccc(OC)cc1 (stereo not shown)  -4.68%
54. CCOc1ccc(NC(=O)CSc2nnc(Cn3c(=O)sc4ccccc43)n2C)cc1  -4.3%
55. Cc1cc(C)c(C(=O)COC(=O)c2cc([N+](=O)[O-])ccc2N2CCOCC2)cc1C  -4.07%
56. COc1ccccc1NC(=O)CSc1nnc(-c2ccco2)n1N  -3.82%
57. O=C1C2CCCN2C(c2ccc(Cl)cc2)N1c1ccccn1 (stereo not shown)  -3.03%
58. Cc1occc1-c1nnc(SCC(=O)NCC2CCCO2)n1C (stereo not shown)  -2%
59. CCNC(=S)Nc1cc(OCC)c(NC(=O)c2ccco2)cc1OCC  -1.82%
60. CC1=CN2CC(O)CN=C2C=C1.Cl (stereo not shown)  -1.57%
61. COc1ccc(-c2nnc(SCC(=O)NCc3cccs3)n2C)cc1  -1.49%
62. CC(=O)Nc1ccc(S(=O)(=O)N2CCC(C(=O)NC3CCCC3)CC2)cc1  -0.813%
63. O=C(CSc1nnnn1-c1ccc(F)cc1)NCc1cccs1  -0.104%
64. COc1ccc(OC)c(CN2CCN(C(=O)c3ccco3)CC2)c1.O=C(O)C(=O)O  0.201%
65. O=C(Cn1nc(C(F)F)cc1C1CC1)N1CCCC1  1.61%
66. CN(C)S(=O)(=O)c1ccc(C(=O)OCC(=O)Nc2cccnc2Cl)cc1  1.64%
67. Cc1nnc(SCC(=O)NCc2cccs2)n1-c1ccccc1  1.68%
68. O=c1nc(-c2ccccc2)n(-c2ccccc2)[nH]1  1.69%
69. C/C(CC(=O)Nc1cccc(Cl)c1C)=N\NC(=O)Cc1csc(N)n1  2.42%
70. Cc1ccc(OCC(O)CN2CCN(CCO)CC2)c(C)c1.Cl (stereo not shown)  4.18%
71. COc1cc(CNc2ccc3[nH]c(=O)[nH]c3c2)cc(Cl)c1OCC(=O)NC(C)(C)C  4.56%
72. COCC1CCN(C(=O)c2cc(COc3cncc(Cl)c3)on2)C1 (stereo not shown)  5.09%
73. COc1ccc(CNCc2ccc(C(F)(F)F)cc2)cc1OC.O=C(O)C(=O)O  6.54%
74. Cc1ccc(C)c(-n2c(SCC(=O)NCC3CCCO3)nnc2-c2ccoc2C)c1 (stereo not shown)  6.82%
75. COc1ccc(OCC(=O)O/N=C(\N)c2ccc(OC)c(OC)c2)cc1  7.84%
76. COc1ccc(-c2nnc(SCC(=O)NCC3CCCO3)n2C)cc1 (stereo not shown)  9.8%
77. COc1cccc(N=Nc2c(C)[nH]n(-c3ccccc3)c2=O)c1  10.1%
78. CCOC(=O)CNC(=O)CSc1nnc(-c2ccco2)n1Cc1ccco1  10.4%
79. COc1cc(CC(=O)N(C)CC(=O)Nc2cc(C)ccc2C)cc(OC)c1OC  11%
80. CC(=O)Nc1ccc(S(=O)(=O)NC(C)C(=O)NCCc2ccc(F)cc2)cc1 (stereo not shown)  11.3%
81. Cc1ccc(C(O)(C(=O)NNc2ccc3ccccc3[nH+]2)c2ccc(C)cc2)cc1.[Cl-]  12.9%
82. CCOc1ccc2nc(NC(=S)N(C)C)sc2c1  13%
83. Clc1nc(-c2ccccc2)ncc1Oc1ccccc1  14.6%
84. Cc1cccc(-n2c(SCC(=O)O)nc3sc4c(c3c2=O)CCCC4)c1  16.6%
85. CC(=O)N1CCN(Cc2nc3cc(NC(=O)Cn4nc(C)c5ccccc5c4=O)ccc3n2C)CC1  17.9%
86. COc1ccc(-n2nnc3c(SCC(=O)Nc4ccccc4F)ncnc32)cc1  18.9%
87. COc1cccc(OC)c1OCCNCCO  21.5%
88. N#Cc1c(N)nc2c(c1N)CC(CO)O2 (stereo not shown)  22.6%
